Here are results for 9 compounds from PubChem BioAssay (Tox21).

The structures appear in SMILES notation. A number with no mark means an inactive call. Records with an inconclusive call do not appear. The source made the active and inactive calls. Unless noted, calls come from the whole dose curve.

Assay [1] can be described thus: qHTS assay to identify small molecule agonists of the sonic hedgehog signaling (Shh) pathway (AID 1259368). Note: nearly all actives have a fitted effect of over 15% in size. Note: potency is the fitted concentration of half-maximal effect. Summed up: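 Hedgehog pathway agonism scored by increased firefly luciferase luminescence in 3T3Gli1-Luc cells treated 24 hr at 37 C; detection used a 30 min room-temperature reagent incubation.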
Assay [2] in a line: qHTS assay to identify small molecule antagonists of the sonic hedgehog signaling (Shh) pathway (AID 1259369). Note: nearly all actives have a fitted effect of over 45% in size. Note: potency is the fitted concentration of half-maximal effect. The essentials: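 NIH/3T3 stable Gli1-Luc clone, 2,000 cells/well, 4hr settle; cpd + conditioned medium 24hr; Luc reagent 30min RT; luminescence.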
The target in assay [3] is Estrogen receptor beta (Homo sapiens) (UniProt Q92731). The assay is described as follows: qHTS assay to identify small molecule agonists of the estrogen receptor beta (ER-beta) signaling pathway (AID 1259377; active = well fitted activation curve with a large enough effect in the signal ratio in the repeat runs, not every such curve was filed as active; the % refers to the signal ratio). The essentials:
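Read-out: beta-lactamase FRET fluorescence. Cell line: ER-beta-UAS-bla HEK293T in 2% charcoal-stripped FBS. Exposure: 16 hr at 37C. Substrate step: 2 h at room temperature.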

The target of assay [4] is Androgen receptor (Homo sapiens) (UniProt P10275). Description: qHTS assay to identify small molecule agonists of the androgen receptor (AR) signaling pathway in the presence of an antagonist (AID 1259381). Note: potency is the fitted concentration of half-maximal effect; nearly all actives have a fitted effect of over 15% in size. The essentials:
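Luminescent ONE-Glo read, 30min at room temperature, follows 16hr compound exposure (15 concentrations) of MDA-kb2 cells at 37C, 0% CO2, with nilutamide added at 3.0uM final.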

Assay [5] in a line: qHTS assay to identify small molecule antagonists of the estrogen receptor beta (ER-beta) signaling pathway - cell viability counter screen (AID 1259382; active = well fitted curve in the direction sought with a large enough effect in the repeat runs; an effect the other way counts as inactive or inconclusive;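 note: HEK293T cells carrying ER-beta-UAS-bla reporter stimulated with estradiol; series mostly up to about 92 µM; nearly all actives have a fitted effect of over 55% in size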). Summed up: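 Readout: luminescence, CellTiter-Glo, same wells as bla assay. System: ER-beta-UAS-bla GripTite HEK293T, 2% charcoal-stripped FBS. Exposure: compounds plus 1nM 17-beta-estradiol, 16 hr, 37C.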
The target in assay [6] is Estrogen receptor (Homo sapiens) (UniProt P03372). The assay is described as follows: qHTS assay to identify small molecule agonists of the estrogen receptor alpha (ER-alpha) signaling pathway in the presence of an antagonist (AID 1259383). Note: top concentration of the series differs between compounds; nearly all actives have a fitted effect of over 15% in size. Summed up:
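Quantitative HTS confirmation: compounds titrated at 15 concentrations onto estrogen-deprived VM7Luc4E2 cells carrying a four-ERE luciferase construct, with ICI-182,780 present at 10.0nM final. Signal is luminescence after 22hr exposure.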

Assay [7] concerns the target Thyrotropin receptor (Homo sapiens) (UniProt P16473). Description: qHTS assay to identify small molecule antagonists of the thyroid stimulating hormone receptor (TSHR) signaling pathway (AID 1259385). Note: nearly all actives have a fitted effect of over 20% in size. The essentials:
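Antagonist mode: compound-treated TSHR-expressing HEK293 cells were stimulated with 1.5 ng/mL TSH (final) in presence of Ro20-1724 for 30 min at RT. HTRF cAMP detection after 1 h; each compound tested at 15 concentrations, triplicate.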

Assay [8] in a line: qHTS assay to identify small molecule agonists of the estrogen receptor alpha (ER-alpha) signaling pathway in the presence of an antagonist - cell viability counter screen (AID 1259386; active = well fitted curve in the direction sought with a large enough effect in the repeat runs; an effect the other way counts as inactive or inconclusive;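 note: series mostly up to about 92 µM; cells exposed to compounds for 22 h at 37 °C before the viability read; nearly all actives have a fitted effect of over 30% in size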). The essentials: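 The test measures whether compounds kill ER-alpha reporter cells (VM7Luc4E2) under antagonist co-treatment (ICI-182,780, 10.0nM). Fluorescence from CellTiter-Fluor is read after a 22hr exposure.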

A short description of assay [9]: qHTS assay to identify small molecule antagonists of the progesterone receptor (PR) signaling pathway - cell viability counter screen (AID 1346798; active = well fitted curve in the direction sought with a large enough effect in the repeat runs; an effect the other way counts as inactive or inconclusive; note: series mostly up to about 92 µM; nearly all actives have a fitted effect of over 50% in size). Summed up: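 Following a 4 hr attachment, PR-UAS-bla HEK293T cells in charcoal-stripped FBS medium were exposed to compounds with R5020 for 16 hr; CellTiter-Glo was added and luminescence read after 30 min at room temperature.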

Assay [10] in a line: qHTS assay to identify small molecule agonists of the progesterone receptor (PR) signaling pathway - cell viability counter screen (AID 1346799). Note: nearly all actives have a fitted effect of over 45% in size. The essentials: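 Here, 3,000 PR-UAS-bla HEK293T cells per well were treated with compounds for 16 hr after a 6 hr preincubation at 37C and 5% CO2; cell viability is the CellTiter-Glo luminescence signal.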
The nature of assay [11]: qHTS assay to identify small molecule antagonists of the TGF-beta/Smad signaling pathway - cell viability counter screen (AID 1346824; active = well fitted curve in the direction sought with a large enough effect in the repeat runs; an effect the other way counts as inactive or inconclusive; note: nearly all actives have a fitted effect of over 50% in size). Summed up:
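Cytotoxicity counter-screen run in the same wells as the beta-lactamase Smad reporter read: CellTiter-Glo luminescence after 30 min at room temperature. HEK 293T SBE-bla cells had 5 hr compound exposure at 37 C with TGF-beta1 (0.25 ng/mL stock).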

A short description of assay [12]: qHTS assay to identify small molecule agonists of the TGF-beta/Smad signaling pathway - cell viability counter screen (AID 1346829; active = well fitted curve in the direction sought with a large enough effect in the repeat runs; an effect the other way counts as inactive or inconclusive; note: top concentration of the series differs between compounds; nearly all actives have a fitted effect of over 45% in size). Summed up:
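Luminescence from CellTiter-Glo, read after a 30 min room-temperature incubation, gives cell viability of SBE-bla HEK 293T cells treated 5 hr with compounds at 37 C.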

Assay [13] can be described thus: qHTS assay to identify small molecule agonists of the TGF-beta/Smad signaling pathway (AID 1346859; active = well fitted activation curve with a large enough effect in the signal ratio in the repeat runs, not every such curve was filed as active; the % refers to the signal ratio; note: series mostly up to about 77 µM). Summed up:
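Each well held 4,000 SBE-bla HEK 293T cells incubated overnight before compound addition; 5 hr later the cleavable FRET substrate went on for 2 hr at room temperature, and fluorescence was read at two emissions.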

Assay [14] has as its target Thyrotropin-releasing hormone receptor (Homo sapiens) (UniProt P34981). The assay is described as follows: qHTS assay to identify small molecule antagonists of the thyrotropin-releasing hormone receptor (TRHR) signaling pathway (AID 1346877; active = well fitted inhibition curve with a large enough effect in the repeat runs, not every such curve was filed as active; note: series mostly up to about 51 µM). The essentials:
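Overnight-plated (18 h, 37 °C) HEK293 cells expressing TRHR were dye-loaded 2 h, treated with compound, then stimulated with TRH at 1 nM final. Fluorescence intensity was captured every second for 3 min.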

The target in assay [15] is Estrogen receptor beta (Homo sapiens) (UniProt Q92731). Description: qHTS assay to identify small molecule antagonists of the estrogen receptor beta (ER-beta) signaling pathway (AID 1259378; active = well fitted inhibition curve with a large enough effect in the signal ratio in the repeat runs, not every such curve was filed as active; the % refers to the signal ratio). Summed up: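 Antagonist mode: compounds added to beta-lactamase reporter HEK293T ER-beta-UAS cells stimulated with E2 (1nM final), 16 hr at 37C. LiveBLAzer B/G FRET substrate, 2 hours room temperature, fluorescence read-out.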
Sequence of Estrogen receptor beta (Homo sapiens) (Q92731 whole entry, looked up): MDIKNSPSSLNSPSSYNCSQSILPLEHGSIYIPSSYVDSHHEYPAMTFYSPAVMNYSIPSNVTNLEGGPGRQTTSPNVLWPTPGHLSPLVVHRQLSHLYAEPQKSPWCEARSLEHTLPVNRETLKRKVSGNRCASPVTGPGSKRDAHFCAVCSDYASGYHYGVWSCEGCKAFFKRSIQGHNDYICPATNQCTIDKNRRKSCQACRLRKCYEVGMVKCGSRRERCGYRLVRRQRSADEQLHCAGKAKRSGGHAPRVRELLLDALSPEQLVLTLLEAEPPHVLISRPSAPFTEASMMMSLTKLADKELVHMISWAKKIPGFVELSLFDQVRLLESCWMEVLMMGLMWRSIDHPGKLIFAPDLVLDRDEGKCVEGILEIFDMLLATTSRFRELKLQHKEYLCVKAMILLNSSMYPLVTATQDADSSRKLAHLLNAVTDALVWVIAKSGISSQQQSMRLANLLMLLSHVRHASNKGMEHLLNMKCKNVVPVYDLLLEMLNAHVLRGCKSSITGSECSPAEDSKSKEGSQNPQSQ

Assay [16] can be described thus: qHTS assay to identify small molecule agonists of the androgen receptor (AR) signaling pathway in the presence of an antagonist - cell viability counter screen (AID 1259379; active = well fitted curve in the direction sought with a large enough effect in the repeat runs; an effect the other way counts as inactive or inconclusive;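 note: MDA-kb2 human breast cancer cells carrying an MMTV luciferase reporter; series mostly up to about 92 µM; nearly all actives have a fitted effect of over 25% in size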). The essentials:
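MDA-kb2 viability measured by CellTiter-Fluor fluorescence in the same wells as the luciferase signal; nilutamide 3.0uM final; 15-point compound titration; 16 hr at 37C.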

A short description of assay [17]: qHTS assay to identify small molecule agonists or antagonists of the thyroid stimulating hormone receptor (TSHR) signaling pathway - wild type cell line counter screen (AID 1259384). The essentials:
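Counter screen in untransfected Hek293: compounds (15-point titration, triplicate) plus phosphodiesterase inhibitor Ro20-1724 added after 18 h plating; 30 min RT. Intracellular cAMP via competitive d2/cryptate immunoassay, 1 h incubation.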

Assay [18] deals with Progesterone receptor (Homo sapiens) (UniProt P06401). Description: qHTS assay to identify small molecule agonists of the progesterone receptor (PR) signaling pathway (AID 1346784). Note: nearly all actives have a fitted effect of over 30% in size. The essentials:
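Compounds were tested for PR agonism in HEK 293T cells bearing a beta-lactamase gene under UAS control. Treatment lasted 16 hr at 37C; signal came from fluorescence of a FRET substrate.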

Assay [19] has the same target. Description: qHTS assay to identify small molecule antagonists of the progesterone receptor (PR) signaling pathway (AID 1346795; active = well fitted inhibition curve with a large enough effect in the signal ratio in the repeat runs, not every such curve was filed as active; the % refers to the signal ratio). Summed up: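 In HEK293T cells bearing the PR-UAS-bla reporter, compound effects on promegestone-driven (1 nM) beta-lactamase expression are assessed after 16 hr using a fluorescent FRET substrate incubated 2 hr at room temperature.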
A short description of assay [20]: qHTS assay to identify small molecule agonists of the estrogen receptor beta (ER-beta) signaling pathway - cell viability counter screen (AID 1259380; active = well fitted curve in the direction sought with a large enough effect in the repeat runs; an effect the other way counts as inactive or inconclusive; note: nearly all actives have a fitted effect of over 30% in size). The essentials:
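Measured: luminescence from CellTiter-Glo after 30 min at room temperature, added to wells already read for the LiveBLAzer FRET reporter (2 hr substrate); ER-beta-UAS-bla HEK293T cells had 16 hr compound treatment at 37C, 5% CO2.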

Sequence of Progesterone receptor (Homo sapiens) (P06401 whole entry, looked up): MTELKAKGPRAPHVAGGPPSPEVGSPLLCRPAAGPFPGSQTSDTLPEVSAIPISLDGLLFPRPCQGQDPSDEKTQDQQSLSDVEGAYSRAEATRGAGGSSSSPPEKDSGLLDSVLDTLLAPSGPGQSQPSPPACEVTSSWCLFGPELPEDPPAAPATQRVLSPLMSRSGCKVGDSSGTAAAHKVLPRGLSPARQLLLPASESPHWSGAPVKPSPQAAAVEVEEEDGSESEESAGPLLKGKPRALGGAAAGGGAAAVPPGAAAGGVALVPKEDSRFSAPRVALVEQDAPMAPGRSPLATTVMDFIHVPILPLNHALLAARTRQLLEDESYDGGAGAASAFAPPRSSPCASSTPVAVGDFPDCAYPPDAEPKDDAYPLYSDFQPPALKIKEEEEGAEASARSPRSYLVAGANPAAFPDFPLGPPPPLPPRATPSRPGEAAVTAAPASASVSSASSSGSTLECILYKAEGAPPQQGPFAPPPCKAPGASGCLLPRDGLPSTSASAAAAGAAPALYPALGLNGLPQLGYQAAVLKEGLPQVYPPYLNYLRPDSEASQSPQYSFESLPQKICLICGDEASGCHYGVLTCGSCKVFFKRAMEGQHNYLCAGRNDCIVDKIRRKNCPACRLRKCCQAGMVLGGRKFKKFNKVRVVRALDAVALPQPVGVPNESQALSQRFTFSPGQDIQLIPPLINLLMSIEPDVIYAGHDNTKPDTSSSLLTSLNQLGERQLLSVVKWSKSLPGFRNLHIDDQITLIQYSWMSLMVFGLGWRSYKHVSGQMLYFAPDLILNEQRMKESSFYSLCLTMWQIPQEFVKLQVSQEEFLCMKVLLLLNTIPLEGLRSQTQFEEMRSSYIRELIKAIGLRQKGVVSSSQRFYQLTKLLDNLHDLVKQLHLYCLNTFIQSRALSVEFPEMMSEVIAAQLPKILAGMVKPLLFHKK
Sequence of Estrogen receptor (Homo sapiens) (P03372 whole entry, looked up): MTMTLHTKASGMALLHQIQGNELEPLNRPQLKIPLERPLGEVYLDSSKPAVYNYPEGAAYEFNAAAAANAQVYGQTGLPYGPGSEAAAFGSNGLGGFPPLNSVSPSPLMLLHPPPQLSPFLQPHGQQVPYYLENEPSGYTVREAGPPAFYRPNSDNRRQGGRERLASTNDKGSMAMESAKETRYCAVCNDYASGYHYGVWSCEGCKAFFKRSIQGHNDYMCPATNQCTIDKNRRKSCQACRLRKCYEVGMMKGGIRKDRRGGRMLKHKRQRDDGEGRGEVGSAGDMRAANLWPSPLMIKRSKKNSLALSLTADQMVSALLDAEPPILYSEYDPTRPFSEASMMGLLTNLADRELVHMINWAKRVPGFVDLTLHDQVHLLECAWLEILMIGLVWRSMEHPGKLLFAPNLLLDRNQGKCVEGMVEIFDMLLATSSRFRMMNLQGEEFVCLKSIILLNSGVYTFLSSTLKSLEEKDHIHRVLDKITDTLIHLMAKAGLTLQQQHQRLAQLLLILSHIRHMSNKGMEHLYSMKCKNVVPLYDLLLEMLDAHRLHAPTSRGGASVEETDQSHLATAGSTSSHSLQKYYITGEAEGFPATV
Sequence of Thyrotropin receptor (Homo sapiens) (P16473 whole entry, looked up): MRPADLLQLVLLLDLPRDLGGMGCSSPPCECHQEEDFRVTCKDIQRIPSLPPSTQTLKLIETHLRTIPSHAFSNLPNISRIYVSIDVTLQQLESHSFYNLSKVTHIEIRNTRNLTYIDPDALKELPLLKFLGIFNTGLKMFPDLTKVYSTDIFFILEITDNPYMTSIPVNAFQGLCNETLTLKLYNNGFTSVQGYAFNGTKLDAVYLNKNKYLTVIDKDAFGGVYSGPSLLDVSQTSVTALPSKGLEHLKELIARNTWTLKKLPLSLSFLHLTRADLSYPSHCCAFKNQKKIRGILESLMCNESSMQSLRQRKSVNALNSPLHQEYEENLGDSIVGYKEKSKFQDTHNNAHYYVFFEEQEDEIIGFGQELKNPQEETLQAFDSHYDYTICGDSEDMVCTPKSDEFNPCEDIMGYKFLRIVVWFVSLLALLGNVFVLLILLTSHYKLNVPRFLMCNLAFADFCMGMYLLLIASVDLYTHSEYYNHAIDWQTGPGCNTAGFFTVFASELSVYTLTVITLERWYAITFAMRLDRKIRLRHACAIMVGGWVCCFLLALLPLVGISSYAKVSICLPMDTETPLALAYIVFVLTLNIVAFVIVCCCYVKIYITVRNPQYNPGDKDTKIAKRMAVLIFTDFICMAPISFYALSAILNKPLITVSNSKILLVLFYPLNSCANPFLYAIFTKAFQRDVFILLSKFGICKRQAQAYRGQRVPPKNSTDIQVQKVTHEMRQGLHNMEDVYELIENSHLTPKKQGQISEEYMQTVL
Sequence of Thyrotropin-releasing hormone receptor (Homo sapiens) (P34981 whole entry, looked up): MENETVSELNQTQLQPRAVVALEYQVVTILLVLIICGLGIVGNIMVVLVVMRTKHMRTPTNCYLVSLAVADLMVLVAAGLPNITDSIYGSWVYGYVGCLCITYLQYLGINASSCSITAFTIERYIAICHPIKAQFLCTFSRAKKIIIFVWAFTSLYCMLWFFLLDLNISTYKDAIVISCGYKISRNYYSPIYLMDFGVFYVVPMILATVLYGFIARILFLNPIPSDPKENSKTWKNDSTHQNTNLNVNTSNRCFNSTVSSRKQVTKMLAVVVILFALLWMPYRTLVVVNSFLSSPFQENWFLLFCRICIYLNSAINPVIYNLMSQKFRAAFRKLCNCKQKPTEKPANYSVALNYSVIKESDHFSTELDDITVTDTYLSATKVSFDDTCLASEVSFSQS
Sequence of Androgen receptor (Homo sapiens) (P10275 whole entry, looked up): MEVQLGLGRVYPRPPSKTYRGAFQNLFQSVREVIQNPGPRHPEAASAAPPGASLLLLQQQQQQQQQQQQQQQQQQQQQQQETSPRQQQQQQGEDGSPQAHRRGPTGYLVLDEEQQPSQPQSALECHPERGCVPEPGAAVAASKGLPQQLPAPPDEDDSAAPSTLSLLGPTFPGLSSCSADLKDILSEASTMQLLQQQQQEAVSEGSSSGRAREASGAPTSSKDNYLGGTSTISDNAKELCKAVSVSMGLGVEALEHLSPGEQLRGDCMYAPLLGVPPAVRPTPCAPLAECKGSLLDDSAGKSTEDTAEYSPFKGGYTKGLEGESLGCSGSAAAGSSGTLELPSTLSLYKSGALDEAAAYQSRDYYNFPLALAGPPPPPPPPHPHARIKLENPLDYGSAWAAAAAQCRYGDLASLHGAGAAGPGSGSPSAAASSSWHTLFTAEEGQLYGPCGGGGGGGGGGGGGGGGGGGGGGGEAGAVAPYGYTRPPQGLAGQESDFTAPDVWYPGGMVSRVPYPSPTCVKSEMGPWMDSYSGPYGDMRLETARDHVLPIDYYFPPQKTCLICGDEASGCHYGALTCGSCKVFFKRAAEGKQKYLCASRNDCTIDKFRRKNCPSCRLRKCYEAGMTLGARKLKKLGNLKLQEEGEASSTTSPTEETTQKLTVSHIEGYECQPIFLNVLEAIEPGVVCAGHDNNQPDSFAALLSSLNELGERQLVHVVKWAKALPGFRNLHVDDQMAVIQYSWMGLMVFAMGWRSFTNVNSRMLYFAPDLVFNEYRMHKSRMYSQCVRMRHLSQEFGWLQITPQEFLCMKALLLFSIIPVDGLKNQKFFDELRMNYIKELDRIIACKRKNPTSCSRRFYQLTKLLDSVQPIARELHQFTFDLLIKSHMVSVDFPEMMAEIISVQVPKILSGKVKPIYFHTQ

For `CCN(CC)CC(=O)OCC(=O)[C@@]1(O)CC[C@H]2[C@@H]3CCC4=CC(=O)CC[C@]4(C)[C@H]3[C@@H](O)C[C@@]21C`, the Potency result in assay [1], in assay [2], in assay [3], in assay [5], in assay [6] and in [7] was “inactive” throughout. In addition, the Potency entry in assay [8], in [9] and in assay [10] was “inactive” in each case. Besides, the Potency in assay [4] is 211 nM (active). In addition, the compound was called inactive in assay [11], in assay [12], in assay [13] and in assay [14].
With `CCCCCC1CCC(=O)O1` (stereo not given), the Potency entry in [1], in assay [2], in assay [3], in assay [15], in assay [16] and in assay [5] was “inactive” in each case. In addition, the Potency entry in [6], in assay [7], in assay [8], in assay [18], in assay [19] and in assay [9] was “inactive” throughout. The call in assay [17], in [11], in [12], in assay [13] and in assay [14] was inactive.
Turning to `CC(=O)c1cccnc1`, the Potency entry in assay [1], in assay [2], in assay [3], in assay [15], in [20] and in [5] was “inactive” throughout. Besides, the Potency entry in [6], in assay [8], in assay [18], in assay [19], in assay [9] and in [10] was “inactive” each time. Further, the compound was called inactive in assay [11], in assay [12] and in [13].
Take `O=C1c2ccccc2C(=O)C1c1ccc2ccccc2n1`: the Potency in assay [1] is 121 nM (active). For the same compound, the Potency entry in assay [2], in assay [3], in assay [16], in [5], in [7] and in [18] was “inactive” in each case. For the same compound, the Potency entry in assay [19] and in [9] was “inactive” in each case. Further, the outcome in [17], in assay [11], in assay [12], in assay [13] and in assay [14] was inactive.
Consider `O=C(O)c1c2ccccc2cc2ccccc12`, for which the Potency result in assay [1], in assay [2], in assay [3], in assay [15], in [20] and in assay [5] was “inactive” each time. Moreover, the Potency result in assay [6], in [7], in assay [8], in assay [18] and in assay [10] was “inactive” throughout. Also, the compound was classed as inactive in assay [11], in [12], in assay [13] and in assay [14].
Consider `CCOC(=O)CC(O)(CC(=O)OCC)C(=O)OCC`, for which the Potency result in assay [1], in [3], in [15], in assay [20], in [5] and in assay [6] was “inactive” each time. The Potency entry in assay [7], in assay [8], in [18] and in assay [9] was “inactive” throughout. In addition, the Potency in assay [2] is 68600 nM (active). Besides, the compound was called inactive in [17], in assay [11], in assay [12] and in assay [13].
Turning to `CCCC(=O)OCc1ccccc1`, the Potency entry in [1], in [2], in assay [3], in assay [15], in assay [16] and in [5] was “inactive” each time. The Potency entry in [6], in assay [7], in [8], in assay [18], in assay [19] and in [9] was “inactive” each time. Also, the Potency entry in [10] is “inactive”. Also, the outcome in assay [17], in [11], in assay [12], in assay [13] and in [14] was inactive.
As to `CCCCOC(=O)C(C)Oc1ccc(Oc2ccc(C(F)(F)F)cn2)cc1` (stereo not given), the Potency result in [1], in assay [2], in assay [3], in assay [15], in assay [5] and in assay [6] was “inactive” each time. Also, the Potency result in [7], in assay [8], in assay [18], in assay [19], in assay [9] and in assay [10] was “inactive” in each case. Also, the result in assay [17], in assay [12] and in [13] was inactive.
As for `C/C(=C(\CCO)SS/C(CCO)=C(\C)N(C=O)Cc1cnc(C)nc1N)N(C=O)Cc1cnc(C)nc1N`, the Potency entry in assay [1], in assay [2], in assay [3], in assay [15], in [16] and in [5] was “inactive” throughout. For the same compound, the Potency result in assay [6], in assay [7], in assay [8], in [18], in [19] and in assay [9] was “inactive” each time. Moreover, the result in assay [17], in assay [11], in assay [12], in assay [13] and in [14] was inactive.
